The text below walks through data of PubChem BioAssay AID567 (The Scripps Research Institute Molecular Screening Center, 2006).

In all, about 65,000 compounds went through this assay and about 370 (0.57%) were called active. The full list was thinned out, with actives kept by preference. Values without a mark were called inactive.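 Rule for the calls: active = activation above the screen-wide mean activation plus 3 SD (cut at about 19% in these data); inactive = the rest.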

In this experiment the target is 5-hydroxytryptamine receptor 1A (Homo sapiens) (UniProt P08908). Nature of the experiment: human 5-HT1a receptor agonists, primary screen, cell-based, CHO, Ga15 NFAT-bla reporter (AID 567).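 Note: 0% = DMSO wells and 100% = 5-CT at EC100.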 As to conditions: CHO 5-HT1a Ga15 NFAT-bla reporter, FRET ratio; at 10 µM; hits give high values; 0% basal, 100% maximal reference agonist.
5-hydroxytryptamine receptor 1A (Homo sapiens), sequence (P08908 whole entry, looked up): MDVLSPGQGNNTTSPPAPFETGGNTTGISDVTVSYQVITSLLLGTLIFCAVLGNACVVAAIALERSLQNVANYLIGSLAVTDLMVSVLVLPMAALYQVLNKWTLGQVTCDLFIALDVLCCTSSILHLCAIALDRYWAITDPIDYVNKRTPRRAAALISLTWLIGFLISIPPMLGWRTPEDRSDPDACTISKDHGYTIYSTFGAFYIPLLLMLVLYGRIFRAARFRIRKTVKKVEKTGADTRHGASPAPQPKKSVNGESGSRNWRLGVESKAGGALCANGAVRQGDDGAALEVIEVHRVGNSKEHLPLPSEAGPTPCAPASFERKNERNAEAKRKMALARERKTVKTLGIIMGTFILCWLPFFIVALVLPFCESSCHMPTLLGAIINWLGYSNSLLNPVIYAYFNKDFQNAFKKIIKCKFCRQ
For the molecule `O=C(Cn1cnc2c(nnn2Cc2ccc(F)cc2)c1=O)NCc1ccc2c(c1)OCO2`, the activation is -1.47%.
As to `CC(=O)c1ccc(N2C(=NC(=O)C(C)C)SC3CS(=O)(=O)CC32)cc1` (configuration not stated), the activation is -1.94%.
Take `CCOc1ccc(C2C(C(=O)NC)=C(C)Nc3nc4ccccc4n32)cc1OC` (configuration not stated): the activation is -2.74%.
Turning to `Cc1c(NC(=O)C(C)OC(=O)c2cc3c4ccccc4n(C)c3s2)c(=O)n(-c2ccccc2)n1C` (configuration not stated), the activation is 1.13%.
Then `Cc1noc(C)c1COC(=O)Cn1c(C)nc2ccccc21`, with -2.62%.
Consider `Cn1nc(-c2ccc(Cl)cc2)c2cc(C(=O)NCc3ccco3)sc21`, for which the activation was -2.11%.
Then `Fc1ccc(Cn2nnnc2C(c2cccs2)N2CCCCCC2)cc1` (configuration not stated), with -2.4%; and `O=C(CCn1c(=S)[nH]c2ccccc2c1=O)NCCCN1CCCC1=O`, with -0.9%; and `COc1ccc2c(c1OC)C(=O)OC2c1c(O)nc(SC)n(-c2ccccc2)c1=O` (configuration not stated), with 1.4%.
`CC(=O)NS(=O)(=O)c1ccccc1`: the activation is -2.33%.
In the case of `CCn1c(-c2cc(OC)ccc2OC)csc1=Nc1c(C)n(C)n(-c2ccccc2)c1=O`, the activation is -3.67%.
Then `CN(c1nc2ccccc2n2c(-c3ccco3)nnc12)S(=O)(=O)c1ccccc1`, with 0.58%.
Consider `CCOc1cc(C2C(C(=O)OC)=CN(C3CCCC3)C=C2C(=O)OC)cc(Br)c1O`, for which the activation is 14.4%.
Next, `Cc1ccc(Oc2ccc(N)cc2)cc1`: 61.2% (active).
For the molecule `N#Cc1ccc(CSc2nnc(-c3ccccn3)n2-c2ccc(Cl)cc2)cc1`, the activation was 0.34%.
Next, `Cc1ccc2c(c1)NCC(C(=O)NC1CCC(C)CC1)O2` (configuration not stated): -2.41%; `O=C(NCc1ccco1)c1ccc(CS(=O)(=O)Cc2ccc(F)cc2)o1`: -3.1%.
Consider `Cn1c(C(=O)NCCCN2CCN(c3cccc(Cl)c3)CC2)cc2c(=O)n(C)c3ccccc3c21`, for which the activation was 36.5% (active).
Next, `CC(C)N1C(=O)C2C(C(=O)NC3CCCCC3)C3C=CC2(O3)C1C(=O)NC1CCCC1` (configuration not stated): -3.66%; `Cc1ccc2nc(NC3=NCN(CCc4ccccc4)CN3)nc(C)c2c1`: -1.7%.
Then `Cc1nc(N2CCCC2C(=O)O)c2oc3ccccc3c2n1` (configuration not stated), with 0.22%; and `COc1ccc(-c2nnc(SCC(=O)NC3CCCCC3)o2)cc1OC`, with -1.36%; and `CCn1c(CNC(=O)c2ccc(OC)c(OC)c2)nnc1SCC(=O)Nc1ccccc1`, with 1.92%.
As for `C=CCn1c(N)c(C(=O)OCC(C)C)c2nc3ccccc3nc21`, the activation was 0.61%.
Take `Cn1cc(S(=O)(=O)N2CCC(Cc3ccccc3)CC2)c(=O)n(C)c1=O`: the activation was -1.31%.
Next, `O=C(COc1ccccc1)NCCc1nc2ccccc2[nH]1`: 2.44%.
As for `Cc1ccc(C(c2sc3nc(C)nn3c2O)N2CCN(c3ccccc3)CC2)cc1` (configuration not stated), the activation was 1%.
